Rows were chosen to be rich in hits. Some 5.9% of all compounds tested hit in one or more screens of this group.
HSF1 inhib – HSF1 inhibition | NIH3T3-HGL HSE-luciferase, MG132-induced, luminescence 8 h; active compounds read low | activity change, negative = inhibition, % at 7.5 µM (by protocol) | 300,000 tested, 0.77% active | AID 2098;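 active = more than half of replicate wells show activity change below -50%, luminescence cut by over half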;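 also: luciferase reports HSF-1 transcriptional activity via heat shock element; 0% = median of DMSO wells and -100% = zero luminescence signal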
AHR act – activators of human aryl hydrocarbon receptor; P35869; AHR-responsive luciferase reporter cells, luminescence; activation, % at 5 µM; 320,000 tested, 2.5% active; AID 2796; in the data active = activation above about 47%;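 also: 0% = vehicle wells and 100% = reference agonist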
HSP90 inh – HSP90 refolding inhibition in rabbit reticulocyte lysate. luciferase refolding luminescence, 3 h. inhibition, % at 5.6 µM. 290,000 tested, 0.91% active. AID 1789;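 active = inhibition above the screen-wide mean plus 3 SD, computed separately per campaign, cut at about 16% in these data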;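 also: 0% = DMSO wells and 100% = 60 µM geldanamycin wells; inhibitors lower the luminescence because luciferase stays unfolded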
DAX1 inh – inhibitors of human orphan nuclear receptor DAX1 (NR0B1); P51843; HEK293 Gal4-DAX1 luciferase reporter, luminescence; inhibition, % at 6.75 µM; 340,000 tested, 0.99% active;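 active = inhibition above the mean over all tested compounds plus 3 SD, cut at about 4.2% in these data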;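 also: 0% = DAX1-transfected cells with DMSO and 100% = empty-vector control cells with DMSO; inhibition shows as a rise in luminescence from relieved DAX1 repression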
Target sequence (P51843 207-470 limits assumed): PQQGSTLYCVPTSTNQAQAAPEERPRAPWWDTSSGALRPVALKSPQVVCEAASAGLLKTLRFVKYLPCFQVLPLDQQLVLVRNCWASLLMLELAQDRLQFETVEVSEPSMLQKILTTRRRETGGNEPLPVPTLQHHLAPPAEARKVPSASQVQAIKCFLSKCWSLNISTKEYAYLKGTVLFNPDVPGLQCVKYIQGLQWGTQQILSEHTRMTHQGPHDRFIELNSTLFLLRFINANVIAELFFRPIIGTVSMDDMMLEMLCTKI
FXN GAA850 act – frataxin GAA850 promoter activation; HEK293 lucGAA850 FXN promoter luciferase reporter, 24 h; percent of 10 µM SAHA response; activation, % at 6 µM; AID 540364; 360,000 tested, 0.56% active;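 active = activation above the average of all compounds screened plus 3 SD, cutoff fixed separately per campaign, cut at about 7.5% in these data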;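 also: 0% = DMSO wells and 100% = 10 µM SAHA wells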
HSF1 activator – increases HSF-1 driven luciferase reporter signal | activation, % at 9 µM | AID 504408 | 300,000 tested, 1.7% active | NIH3T3-HGL HSF-1 luciferase reporter, MG132, 8 h; 100% = twice DMSO control signal;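 active = mean replicate activation of at least 50% with a set share of replicates each reaching 50%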;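 also: 0% = median of the neutral control wells and 100% = twice that signal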
Starred values were filed as active, the others as inactive; / = not tested or not shown.

SMILES	HSF1 inhib	AHR act	HSP90 inh	DAX1 inh	FXN GAA850 act	HSF1 activator
CN1CCN(S(=O)(=O)c2cccc(C(=O)N(Cc3nnc(-c4ccccc4Cl)o3)C3CC3)c2)CC1	6	7	2	0	1	10
Cc1ccc(C)c(OCCC(=O)OCC(=O)NNC(=O)c2ccccc2)c1	/	0	/	0	2	/
Cc1ccccc1N(CC(=O)NC1CCCCC1)C(=O)CCCC(=O)Nc1ccccn1	4	0	-2	5.0*	1	-2
O=C(Nc1ccc(Cl)c(Cl)c1)Nc1ccccc1C(=O)O	27	3	18*	-2	-2	68*
CCOC(=O)CCc1c(C)c2ccc(OC3CCCCC3=O)cc2oc1=O (stereo unspecified)	2	1	4	0	2	2
COc1cc(C(=O)NC2CCN(C)CC2)ccc1Nc1ncc2c(n1)N(Cc1ccccc1)CCC(=O)N2C	/	/	/	7.8*	-1	/
O=C(/C=C/c1ccccc1)Nc1ccc(N2CCCCC2)cc1	4	0	-5	0	4	22
Cc1cc(C)c2c(c1C)C(=O)CCC2	/	/	/	1	1	/
COc1cc(C(=O)N/N=C(\C)c2ccccn2)cc(OC)c1OC	1	63*	2	-2	-1	-4
c1ccc2c(c1)CCc1c(-c3ccncc3)n[nH]c1-2	/	44	/	2	2	/
COc1ccc(N2C(=O)C3C(c4ccc(OC)cc4O)NC(Cc4ccccc4)(C(=O)O)C3C2=O)cc1 (stereo unspecified)	-22	2	2	7.6*	2	-35
O=C1CC2CC1C(C(=O)O)C2C(=O)O (stereo unspecified)	/	/	/	1	0	/
O=C(COc1ccc(Cl)cc1)NCCCNC(=O)c1ccccn1	30	10	6	-2	2	84*
Cc1cc(Cl)ccc1NC(=O)c1ccc2c(c1)OCO2	36	-1	-1	3	4	48
COCCn1c(SCC(=O)NCC(c2ccccc2)N(C)C)nc2sc3c(c2c1=O)CCC3 (stereo unspecified)	/	/	/	1	4	/
CC(=O)Nc1nc(-c2ccc(Cl)cc2)nc(C)c1C(C)=O	-2	73*	1	3	-2	12
Cn1c(/C(C#N)=C/c2ccc(O)cc2)nc2ccccc21	4	2	-1	5.5*	3	6
O=C(N/N=C/c1cc2c(cc1Br)OCO2)c1cccnc1	1	48*	0	2	1	5
Cc1ccc(CCNC(=O)C2CCN(S(=O)(=O)c3ccc4c(c3)NC(=O)CO4)CC2)cc1	35	4	0	-1	-1	68*
O=C(N1CCOCC1)N1CCN(S(=O)(=O)c2ccc(Cl)cc2)CC1	2	1	0	-1	-1	7
OCCNc1nc(Nc2ccccc2)nc2ccccc12	-3	51*	-1	-1	-2	-5
COc1ccc(C2CC3CC(c4ccccc4)N2O3)cc1 (stereo unspecified)	4	0	0	0	1	17
COc1cc(C(=O)Nc2nnc(CC(=O)NCc3ccccc3)s2)cc(OC)c1OC	-1	8	5	4.2*	1	3
O=C(NNC(=O)c1csc(-c2cccnc2)n1)c1ccccc1	-3	2	4	1	1	11
Nc1nc(Nc2cccc(F)c2)nc(NCc2ccco2)c1[N+](=O)[O-]	25	9	4	-1	7	54*
SMILES	HSF1 inhib	AHR act	HSP90 inh	DAX1 inh	FXN GAA850 act	HSF1 activator
O=c1c2ccccc2nnn1COc1ccc(Cl)cc1Br	40	10	0	0	1	56*
CCOc1ccc(/C=N/n2c(C)nnc2C)cc1OC	-4	2	0	/	2	3
CC(C)(C)C(=O)Nc1ccc(C(=O)OC2CCCCC2)cc1	29	1	4	1	10*	44
COC(=O)c1c(-c2ccccc2)noc1-c1ccccc1	1	53*	/	/	4	23
CCCNC(=O)c1nnsc1S(=O)c1ccc(Cl)cc1 (stereo unspecified)	-96*	/	3	-2	-14	-96
Cc1c(N=C2Nc3cccc4cccc2c34)c(=O)n(-c2ccccc2)n1C	-2	90*	3	0	1	9
COc1ccc(CN=Cc2c(O)[nH]c3ccccc23)cc1	1	24	0	1	2	17
CCOc1ccc(OCCn2nnc3ccccc3c2=O)cc1	46	1	-3	0	3	83*
COc1ccc(CCNC(=O)c2ccc(N3CCCCS3(=O)=O)cc2)cc1OC	-2	0	0	0	2	10
CCOC(=O)C1(C)NC(c2ccc(O)cc2)C2C(=O)N(c3ccccc3)C(=O)C21 (stereo unspecified)	-54*	-1	0	0	1	-65
CCCN1CCC(=O)N([C@H](CN=[N+]=[N-])Cc2ccccc2)CC1	-5	4	0	0	1	-10
Cc1cc(C)cc(NC2=C(N)C(=O)c3ccccc3C2=O)c1	5	55*	4	2	2	-2
C[n+]1c2n(c3ccccc31)N=C(c1ccc(Cl)cc1)CS2	-2	64*	2	-4	-2	-11
Cc1c(C(=O)N2CCCCCC2)c(S(=O)(=O)Nc2cccc(F)c2)c(C)n1C	-9	-1	-1	0	0	-1
CCOC(=O)C(=O)N(C)c1c(CC)nc2c(OCCC3CCCCC3)cccn12	/	/	/	/	0	/
O=C(c1ccco1)N1CCN(C(c2cccs2)c2nnnn2C2CCCCC2)CC1 (stereo unspecified)	-2	1	-2	-1	0	-8
COc1ccc(-c2sc3ccc(N4CCOCC4)cc3c2C#CCCO)cc1	/	97*	/	-1	3	/
CC(C)(C)OC(=O)N[C@@H](Cc1ccccc1)C(=O)NCC1CCC(C(=O)N[C@@H](CC(=O)O)C(=O)O)CC1 (stereo partly specified)	-63*	0	-4	0	1	-71
Cc1ccc(S(=O)(=O)NCCOc2nc(N3CCOCC3)nc(N3CCOCC3)n2)cc1	22	1	2	1	1	58*
COc1ccc(CNc2ncnc3cc(OC)c(OC)cc23)cc1OC	2	4	2	-2	1	-2
Cc1cc2nc(CSc3ccc(Cl)cc3)cc(=O)n2[nH]1	10	0	0	11*	0	13
CC(=O)c1ccc(NC(=O)COc2ccc3c(c2)OCO3)cc1	17	3	2	1	3	56*
Cc1cccn2c(=O)nc(SCC(=O)N3N=C(c4cccs4)CC3c3ccc(F)cc3)nc12 (stereo unspecified)	50	/	/	-1	-1	95*
O=C1CC2CCCN2C=C1I (stereo unspecified)	/	0	/	1	-1	/
O=C(c1cc(COc2ccc(F)cc2Cl)on1)N1CCCCCC1	46	3	-1	2	3	60*
O=c1[nH]c(/C(Cl)=C/c2cc(Cl)ccc2O)nc2cc(Cl)ccc12	26	34	-4	-1	0	32

Compound activity: PubChem, several laboratories
